Structures can show the parent of a compound that is named as a salt.
Tests used:
Conditions in all cases: 20 µM; incubation time: 27 h, anaerobic, 37 °C;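 for the amine columns active = adjusted P below 0.05 in both replicates with a change the same way and a mean fold change under 0.8 or over 1.25; inactive = the rest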
[1] = test system: Clostridium sporogenes DSM 1664; assay: growth (OD595) fold change vs plate DMSO controls (fold change (ratio)); higher = more growth
Procedure, shortened: (§1)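 Anaerobic mGAM cultures in 96-well plates were grown for 27 h at 37 °C, and absorbance was then read at 595 nm. After blank and compound background correction with 20 µM compound solutions in water, a calibration factor of 5 gave OD. Growth is the fold change relative to the median of each plate's DMSO controls. Values are means of 2 biological replicates, with fold changes above 1.5 set to NA.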

[2] = test system: Escherichia coli IAI1; assay: as above
Procedure, shortened: as §1

[3] = test system: Klebsiella aerogenes DSM 30053; assay: as above
Procedure, shortened: as §1

[4] = test system: Ruminococcus gnavus DSM 108212; assay: as above
Procedure, shortened: as §1

[5] = test system: Klebsiella aerogenes DSM 30053; assay: fold change of Histamine concentration vs plate DMSO controls (fold change (ratio)); higher = more amine produced, active = hit call of the paper (significant change in both replicates, either direction)
Procedure, shortened: (§2)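 Using LC–triple-quadrupole MS with dynamic MRM, amines were quantified against external calibration curves and corrected for drift within each batch. Samples were whole anaerobic mGAM cultures of four gut strains, grown 27 h at 37 °C from OD 0.1 before 1:1 dilution, extracted with cold acetonitrile/methanol containing 0.1% formic acid and centrifuged. Compounds were present at 20 µM final (sweeteners at 50 µM final). The numbers are fold changes versus plate DMSO controls, each the mean of 2 biological replicates.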

[6] = test system: Clostridium sporogenes DSM 1664; assay: fold change of Tryptamine concentration vs plate DMSO controls (fold change (ratio)); higher = more amine produced, active = hit call of the paper (significant change in both replicates, either direction)
Procedure, shortened: as §2

[7] = test system: Ruminococcus gnavus DSM 108212; assay: as above
Procedure, shortened: as §2

[8] = test system: Escherichia coli IAI1; assay: fold change of Putrescine concentration vs plate DMSO controls (fold change (ratio)); higher = more amine produced, active = hit call of the paper (significant change in both replicates, either direction)
Procedure, shortened: as §2

[9] = test system: Klebsiella aerogenes DSM 30053; assay: as above
Procedure, shortened: as §2

[10] = test system: Escherichia coli IAI1; assay: fold change of Cadaverine concentration vs plate DMSO controls (fold change (ratio)); higher = more amine produced, active = hit call of the paper (significant change in both replicates, either direction)
Procedure, shortened: as §2

[11] = test system: Klebsiella aerogenes DSM 30053; assay: as above
Procedure, shortened: as §2

[12] = test system: Ruminococcus gnavus DSM 108212; assay: fold change of 2-Phenylethylamine concentration vs plate DMSO controls (fold change (ratio)); higher = more amine produced, active = hit call of the paper (significant change in both replicates, either direction)
Procedure, shortened: as §2

Row | SMILES | growth [1] | growth [2] | growth [3] | growth [4] | fold change of Histamine concentration [5] | fold change of Tryptamine concentration [6] | fold change of Tryptamine concentration [7] | fold change of Putrescine concentration [8] | fold change of Putrescine concentration [9] | fold change of Cadaverine concentration [10] | fold change of Cadaverine concentration [11] | fold change of 2-Phenylethylamine concentration [12]
1 | CC[C@@H](CO)NC(=O)[C@@H]1C=C2c3cccc4[nH]cc(c34)C[C@H]2N(C)C1 [Methylergometrine maleate] | 1.08 | 1.03 | 1 | 1.11 | 1.03 (inactive) | 1.03 (inactive) | 1.02 (inactive) | 0.965 (inactive) | 1.01 (inactive) | 0.996 (inactive) | 1 (inactive) | 1.02 (inactive)
2 | CC1(C)[C@H](/C=C(\Cl)C(F)(F)F)[C@@H]1C(=O)OC(C#N)c1cccc(Oc2ccccc2)c1 (stereo partly specified) | 0.953 | 0.991 | 0.981 | 0.999 | 0.987 (inactive) | 0.918 (inactive) | 1.03 (inactive) | 0.976 (inactive) | 0.987 (inactive) | 1.02 (inactive) | 0.995 (inactive) | 1.08 (inactive)
3 | C#CCOc1ccc(CCNC(=O)C(OCC#C)c2ccc(Cl)cc2)cc1OC (stereo unspecified) | 1 | 1.06 | 1.03 | 0.954 | 0.95 (inactive) | 0.986 (inactive) | 0.989 (inactive) | 1.05 (inactive) | 1.01 (inactive) | 0.933 (inactive) | 1.01 (inactive) | 0.964 (inactive)
4 | c1ccc2c(c1)OCC(C1=NCCN1)O2 (stereo unspecified) [Idazoxan hydrochloride] | 1.09 | 1.01 | 1.01 | 0.978 | 1 (inactive) | 0.976 (inactive) | 0.832 (inactive) | 1.1 (inactive) | 0.998 (inactive) | 0.996 (inactive) | 0.996 (inactive) | 0.785 (inactive)
5 | OCC(O)CCl (racemic) | 0.938 | 1.02 | 0.97 | 0.97 | 1.01 (inactive) | 1.11 (inactive) | 1.08 (inactive) | 0.975 (inactive) | 0.959 (inactive) | 0.891 (inactive) | 1 (inactive) | 1.18 (inactive)
6 | CC(=O)NC1CCSC1=O (stereo unspecified) [Citiolone] | 1.15 | 0.993 | 1.07 | 1 | 0.819 (inactive) | 1.05 (inactive) | 1.17 (inactive) | 1.02 (inactive) | 0.93 (inactive) | 0.99 (inactive) | 1.06 (inactive) | 1.31 (inactive)
7 | O=S(=O)(c1ccc(O)cc1)c1ccc(O)cc1 [Bisphenol S] | 1.08 | 1.02 | 0.994 | 1.04 | 0.949 (inactive) | 1.04 (inactive) | 0.941 (inactive) | 0.883 (inactive) | 0.939 (inactive) | 0.961 (inactive) | 0.998 (inactive) | 0.946 (inactive)
8 | O=[N+]([O-])O[C@H]1CO[C@H]2[C@@H]1OC[C@H]2O[N+](=O)[O-] [Isosorbide dinitrate] | 0.818 | 1.09 | 1.08 | 1.25 | 0.954 (inactive) | 1.03 (inactive) | 1 (inactive) | 1.06 (inactive) | 0.97 (inactive) | 0.94 (inactive) | 1.02 (inactive) | 1.06 (inactive)
9 | C=CCN1CC[C@]23c4c5ccc(O)c4O[C@H]2C(=O)CC[C@@]3(O)[C@H]1C5 [Naloxone hydrochloride] | 1.22 | 1.04 | 1.03 | 1.24 | 1.04 (inactive) | 1.01 (inactive) | 0.998 (inactive) | 1.02 (inactive) | 0.997 (inactive) | 0.994 (inactive) | 0.997 (inactive) | 0.985 (inactive)
10 | CC(C)OC(=O)Nc1cccc(Cl)c1 | 1.05 | 1.04 | 1.05 | 0.957 | 0.972 (inactive) | 0.989 (inactive) | 1.02 (inactive) | 0.987 (inactive) | 0.984 (inactive) | 0.927 (inactive) | 1.01 (inactive) | 1.06 (inactive)
11 | CC(Oc1ccc(Oc2ncc(C(F)(F)F)cc2Cl)cc1)C(=O)O (stereo unspecified) | 1.02 | 1.03 | 1.01 | 0.977 | 0.989 (inactive) | 0.943 (inactive) | 0.974 (inactive) | 1.05 (inactive) | 0.988 (inactive) | 1.04 (inactive) | 0.981 (inactive) | 0.982 (inactive)
12 | CN/C(=N/CC1CCOC1)N[N+](=O)[O-] (stereo unspecified) | 1.07 | 1 | 1.01 | 1.03 | 1.03 (inactive) | 0.993 (inactive) | 1.01 (inactive) | 1.03 (inactive) | 1.02 (inactive) | 0.992 (inactive) | 0.999 (inactive) | 0.994 (inactive)
13 | Oc1ccc(Cl)cc1Cc1cc(Cl)ccc1O [Dichlorophen] | 0.903 | 0.835 | 0.919 | 0.819 | 1.13 (inactive) | 0.732 (inactive) | 0.561 (active) | 1.21 (inactive) | 0.97 (inactive) | 1.66 (active) | 0.975 (inactive) | 0.635 (inactive)

From the supplement of paper PMC12494721
